Results from PubChem BioAssay (NCI).
The panel holds about 83,000 compounds, 20% with a hit somewhere; the sample as a whole holds those more often.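 Interpretation: 100, growth as untreated; towards 0, rising growth inhibition; 0, no net growth; 0 to -100, cell death. Compounds scoring below 10 were considered active.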 A number with no mark means an inactive call. The source made the active and inactive calls.

Each compound was assayed on NCI-H460 lung (assay: NCI-60 one-dose screen, 48 h (100 = growth as untreated, 0 = no growth, -100 = all killed)). Conditions: 10 µM unless noted.
For `Cc1cn(C)cn1`, the growth was 106%. Work on `C#CCOc1ccc2nc(CCl)c(Cl)c(Nc3cccc(C(F)(F)F)c3)c2c1` yielded a growth of 105%. `Cc1ccc(NC(=O)c2cc3ccccc3cc2O)c(C)c1` was tested, and the growth was 79.9%.

The compounds below were run on HOP-92 NSCLC in the same assay as above. Conditions: 10 µM unless noted.
`CN(C)CCC(=O)C1CC1` gave a growth of 101%. Work on `COc1cc(/C=C2\C(=O)N(CCCOc3cc(O)c4c(=O)cc(-c5ccccc5)oc4c3)c3ccccc32)cc(OC)c1O` yielded a growth of 72.1%. Work on `Cc1c2ccccc2nc2cc3c(cc12)[C@H]1CC[C@]2(C)C(=O)CC[C@H]2[C@@H]1CC3` yielded a growth of 86.9%. `COc1ccc(C(=O)/C=C/c2ccccc2)cc1S(N)(=O)=O` showed a growth of 95.7%. In the case of `Cc1ccc(OCCOCCOCCOc2ccc(C)n(O)c2=S)c(=S)n1O`, the growth is reported as 81.1%. `S=c1ccnc[nH]1` was tested, and the growth was 76.2%. Work on `O=C(Oc1ccc2c(c1)sc1nc(-c3ccccc3)[nH]c(=O)c12)C(F)(F)F` yielded a growth of 54.1%. Compound `Cc1cccc(-c2nc(C(C)C)sc2-c2ccnc(NCCCNS(=O)(=O)c3ccc(Cl)cc3)c2)c1` has a growth of 83.1%. With `CN(C)CCC(CCN(C)C)(C(=O)O)c1ccccc1` the growth was 84.9%. Work on `CC1=C2[C@@H](CC1)[C@]1(C)O[C@@](C3CCNCC3)(C[C@H]1OC(=O)CO)[C@H]2OC(=O)/C=C/c1ccccc1` yielded a growth of 71.8%. `COc1ccc2c(O)c(/C=C3\N=Nc4ncccc43)oc2c1C[C@@H]1CCNC[C@H]1F` was tested, and the growth was 98.7%. `CC1(C)CC[C@]2(CO)CC[C@]3(C)[C@](O)([C@H](O)C[C@@H]4[C@@]5(C)CCCNC(C)(C)[C@@H]5CC[C@]43C)[C@@H]2C1` showed a growth of 94%. Work on `Cc1ccccc1N1CCN(C(=S)c2ccccc2)CC1` yielded a growth of 97.9%. In the case of `C1CCC(N2CN3c4nonc4N4CN(C5CCCCC5)CN5c6nonc6N(C2)C3C45)CC1` (stereo unspecified), the growth is reported as 82.1%. Work on `COc1ccc(/C=N/Nc2c3ccccc3nc3ccccc23)cc1` yielded a growth of 90.2%. `Cc1nc2sc(C(=O)Nc3ccccn3)c(N)c2cc1C(C)O` (stereo unspecified) was tested, and the growth was 74.3%. In the case of `COc1ccc(C/C(C)=C(\c2ccc(Cl)cc2)c2ccc(OCCCN(C)C)cc2)cc1`, the growth is reported as 52.9%. Work on `CC1(C)CC[C@]23CC[C@]4(C)[C@H](CC[C@@H]5[C@@]6(C)C/C(=C/O)C(=O)C(C)(C)[C@@H]6CC[C@]54C)[C@H]2[C@H]1OC3` yielded a growth of 105%. Work on `Nc1ccc(Br)cc1C(F)(F)F` yielded a growth of 104%. Compound `Cc1oc(-c2ccc(Cl)cc2)nc1C1=NN(C(=O)c2ccncc2)C(c2ccccc2)C1` (stereo unspecified) has a growth of 96.1%. For `CCN(CC)CCOc1ccc(Nc2ncc3cc(-c4c(Cl)cccc4Cl)c(=O)n(CCOC)c3n2)cc1`, the growth was -18.7% (active). In the case of `COc1ccc(Oc2ccc(/C=C/C(=O)c3ccc(OC)c(OC)c3)cc2)cc1`, the growth is reported as 83.7%. Compound `C=CC(CC(c1ccccc1)(c1ccccc1)c1ccccc1)N(CC)CC` (stereo unspecified) has a growth of 54.8%. Compound `CC[C@@H](C(=O)[C@@H](C)[C@@H](O)[C@H](C)[C@@H]1O[C@@H]([C@@H](CC)C(=O)ONC(=O)c2ccccc2O)CC[C@@H]1C)C1O[C@]2(C=CC(=O)[C@]3(CC[C@@](C)([C@H]4CC[C@](O)(CC)[C@H](C)O4)O3)O2)[C@H](C)C[C@@H]1C` (stereo partly specified) has a growth of 37.3%. `C[C@H](c1nc2ccc(C#N)cc2[nH]1)[C@H]1CC[C@H]2[C@@H]3CCC4=CC(=O)CC[C@]4(C)[C@H]3CC[C@]12C` was tested, and the growth was -9.25% (active). Work on `COc1ccc2[nH]cc(-c3nonc3-c3c[nH]c4ccc(Br)cc34)c2c1` yielded a growth of 54%. With `O=C(NCCN1CCOCC1)OCc1ccc2c(Cl)cc(Cl)c(O)c2n1` the growth was 77.3%. For `COc1cccc(-c2cn3nc(-c4cn(C)c5ccccc45)sc3n2)c1`, the growth was 81.8%. In the case of `NS(=O)(=O)c1ccc(C(=O)NN2C(=O)c3ccccc3C2=O)cc1`, the growth is reported as 107%. Work on `CC(C)=CC(=O)N[C@H]1CC[C@]2(C)C3CC[C@]4(C)C(C(C)N(C)C)=CCC4C3CCC2[C@H]1O` (stereo partly specified) yielded a growth of 41%. In the case of `CCCn1c(=S)sc2c(NNC(C)=O)nc(C)nc21`, the growth is reported as 89.4%. Compound `Cc1nc(N/N=C/c2cn(-c3ccccc3)nc2-c2cc3ccccc3oc2=O)sc1N=Nc1ccccc1` has a growth of 97.1%. `O=C(Nc1ncc(Cc2ccccc2)s1)c1sc2ccccc2c1Cl` gave a growth of 76.7%.
